# Screens as filed in PubChem.
# Rows were chosen to be rich in hits. Some 2.3% of all compounds tested hit in one or more screens of this group.
# M1 antag = blocks human M1 muscarinic receptor; CHO-K1 hM1, Fluo-8 calcium fluorescence, ACh EC80 antagonist; inhibition, % at 3 µM; actives 1.3% (n = 360,000); AID 588852;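 active = percent inhibition above its own plate's cutoff, namely the mean of that plate's compound wells plus 3 SD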;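 also: peak over basal fluorescence ratio during 140 s after agonist addition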
# Target sequence (P11229 whole entry, looked up): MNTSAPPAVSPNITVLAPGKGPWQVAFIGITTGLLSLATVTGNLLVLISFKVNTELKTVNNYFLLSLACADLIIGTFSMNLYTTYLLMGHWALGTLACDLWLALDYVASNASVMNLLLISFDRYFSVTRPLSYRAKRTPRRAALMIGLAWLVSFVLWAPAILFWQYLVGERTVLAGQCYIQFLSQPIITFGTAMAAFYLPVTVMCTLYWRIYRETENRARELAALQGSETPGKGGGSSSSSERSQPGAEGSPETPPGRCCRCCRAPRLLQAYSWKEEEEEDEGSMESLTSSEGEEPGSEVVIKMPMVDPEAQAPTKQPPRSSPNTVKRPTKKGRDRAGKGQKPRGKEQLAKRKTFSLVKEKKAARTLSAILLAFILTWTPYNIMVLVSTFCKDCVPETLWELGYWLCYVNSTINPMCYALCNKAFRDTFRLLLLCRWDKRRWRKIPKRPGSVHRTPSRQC
# CHRM1 PAM = potentiates human M1 receptor response to acetylcholine; P11229; CHO-K1 hM1, Fluo-8 calcium fluorescence, ACh EC20; 0% = ACh EC20, 100% = maximal ACh; activation, % at 3 µM; actives 0.088% (n = 360,000); AID 588819; in the data active = activation above about 19%, passing the limit was not always enough
# CHO-K1 Ca antag = nonselective inhibitor or artifact in parental CHO-K1 cells; ATP-induced calcium, Fluo-8 fluorescence; inhibition, % at 3 µM; actives 0.6% (n = 360,000);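 active = inhibition above a per-plate cutoff, the plate's mean sample inhibition plus 3 SD, cut at about 24% in these data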
# M1 PAM parental = counter-screen for M1 PAMs: effect in parental CHO-K1 cells | ATP EC20, Fluo-8 calcium fluorescence; 0% at ATP EC20, 100% at ATP max | activation, % at 3 µM | actives 0.02% (n = 360,000) | AID 602247;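 active = activation above the run cutoff, the mean activation of all test compounds plus 3 SD, cut at about 40% in these data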;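 also: peak over basal fluorescence ratio in a 140 s read after ATP addition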
# M1 ag = activates human CHRM1 receptor; CHO-K1 hM1, Fluo-8 calcium fluorescence, agonist mode; 0% DMSO, 100% acetylcholine EC100; activation, % at 3 µM; actives 0.33% (n = 360,000); AID 588814;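 active = activation above the run's mean compound activation plus 3 SD, cut at about 16% in these data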;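 also: peak over basal fluorescence ratio within a 140 s kinetic read after compound addition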
# CHO-K1 Ca ag = counter-screen for M1 agonists: effect in parental CHO-K1 cells | Fluo-8 calcium fluorescence; scaled to maximal ATP response, vehicle zero | activation, % at 3 µM | actives 0.48% (n = 360,000) | AID 602248; in the data active = activation above about 15%;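 also: untransfected CHO-K1 host cells lacking M1 receptor as counterscreen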
# A number is an active result; - = inactive; . = not tested or not shown.
SMILES,M1 antag,CHRM1 PAM,CHO-K1 Ca antag,M1 PAM parental,M1 ag,CHO-K1 Ca ag
Cc1ccc(Cl)cc1NC(=O)c1ccc(CSc2nnnn2C)cc1,-,-,26,-,-,-
Cc1sc2nc(CSC(C)C(=O)NC3(C#N)CCCCC3)[nH]c(=O)c2c1C (stereo not given),-,-,-,-,-,-
CN(C)/C(=N\S(=O)(=O)c1ccc(Cl)cc1)c1ccc(F)cc1,-,-,-,-,-,-
COc1ccccc1N1C(=O)c2cccc3c(N(C)CCO)ccc(c23)C1=O,-,-,-,-,-,-
COc1ccc(C(=O)O)cc1S(=O)(=O)Nc1ccc(Oc2ccccc2)cc1,-,-,-,-,-,-
Cc1ccc2c(c1C)OC(=O)CC2c1ccccc1 (stereo not given),-,-,-,-,-,-
O=C(CN1C(=O)NC(Cc2ccccc2)C1=O)Nc1ccc(F)c(Cl)c1 (stereo not given),-,-,-,-,-,-
Cc1sc2ncnc(N3CCCCC3)c2c1C,-,-,-,-,-,-
CC(=O)c1ccc(S(=O)(=O)NCC(=O)N2CCN(C/C=C/c3ccccc3)CC2)cc1,-,-,-,-,-,-
CCN(CC#CCC(O)(c1ccccc1)c1ccccc1)C(C)C,81.9,-,-,-,-,-
CN1CCN(c2ccc(Cl)cc2NC(=O)CN2C(=O)NC(C)(c3ccccc3)C2=O)CC1 (stereo not given),-,-,-,-,-,-
O=C(CSc1ccc(F)cc1)Nc1ccc2c(c1)C(=O)NC2=O,-,-,-,-,-,-
Cc1ccc(-n2nnnc2SCn2nnc3ccccc3c2=O)c(C)c1,-,-,24.2,-,-,-
C=CCNC(=S)Nc1cccc2ccccc12,-,-,-,-,-,-
O=C(CSc1ccncc1)Nc1ccc2ccccc2c1,-,-,-,-,-,-
CCOC(=O)c1nn(-c2ccc(F)cc2)c(=O)c2c(N)scc12,-,-,-,-,-,-
COc1ccc(S(=O)(=O)Nc2cccc3c2O[C@H](CN(C)C(=O)NC2CCCCC2)[C@@H](C)CN([C@H](C)CO)C3=O)cc1,-,-,-,-,-,-
O=c1cc(O)c(-c2ccc(Cl)cc2)c(Cl)[nH]1,-,-,-,-,-,-
Cc1ccc(S(=O)(=O)NCCNC(=O)c2ccccc2)cc1,-,-,-,-,-,-
COc1ccc(C(=O)NNC(=S)NC(=O)c2ccc(OC)cc2)cc1,-,-,-,-,23.4,34.2
COc1ccc(C)c2sc(N(CCCN(C)C)C(=O)c3ccc(S(=O)(=O)N4CCc5ccccc5C4)cc3)nc12,-,-,-,-,-,19
CC1CCCN(c2ccc(C(=O)OCC(=O)N3c4ccccc4Sc4ccccc43)cc2[N+](=O)[O-])C1 (stereo not given),34.6,-,-,-,-,-
CC(=O)NC1C(=O)N=C(SC(C)C(=O)Nc2cccc(Cl)c2)NC1=O (stereo not given),-,-,-,-,-,15
COc1ccc(C(c2nnnn2C2CCCCC2)N2CCN(C/C=C/c3ccccc3)CC2)cc1 (stereo not given),87,-,-,-,-,-
COc1ccc(CCN(C)C(=O)CSc2nc3ccccc3c(=O)n2CC2CCCO2)cc1OC (stereo not given),-,-,-,-,-,-
SMILES,M1 antag,CHRM1 PAM,CHO-K1 Ca antag,M1 PAM parental,M1 ag,CHO-K1 Ca ag
COc1c(Br)cc(Br)cc1C(=O)Nc1ccccc1N1CCCC1,-,-,-,-,-,-
COc1ccc(C(=O)Nc2ccc(Oc3ncnc4sc(-c5ccccc5)cc34)cc2)cc1OC,-,-,-,-,-,16.0
CCOC(=O)Cc1csc(SCC(=O)Nc2cc(Cl)ccc2Oc2ccccc2)n1,-,-,29,-,-,-
COc1ncnc2c1ncn2CCCN1CCN(Cc2cccc3ccccc23)CC1,-,-,-,-,-,-
Cc1ccc(NS(=O)(=O)c2ccc(C(=O)OCC(=O)Nc3cc(C)on3)cc2)cc1,-,-,-,-,28,19
OCCC1CN(Cc2nc(-c3ccccc3)cs2)CCN1CCc1ccccc1 (stereo not given),-,-,-,-,-,16
CC(C)(CNC(=O)Cc1ccc(NS(=O)(=O)c2cccc(C(F)(F)F)c2)cc1)N1CCOCC1,34,-,-,-,-,-
COc1cc(C(=O)NCC(=O)N/N=C(/C)c2ccc3c(c2)CCCC3)cc(OC)c1OC,-,-,27,-,-,-
CN(CC(=O)Nc1ccccc1Cl)C(=O)c1cccc(S(=O)(=O)N2CCN(c3ccc(F)cc3)CC2)c1,-,-,-,-,-,-
COc1cccc(NC2=NCCCCC2)c1,-,-,-,-,-,-
CC(C)c1ccc(/C=N/NC(=O)c2nnn(-c3nonc3N)c2CN(C)C2CCCCC2)cc1,-,-,-,-,-,-
Cc1ccc(Nc2nc(N)nc(N)c2N=O)cc1Cl,.,.,-,-,.,36.4
Cc1ccc(NC(=O)C(OC(=O)c2ccc(F)cc2)c2ccccc2)cc1Cl (stereo not given),39.6,-,-,-,-,-
COc1cccc(S(=O)(=O)Nc2ccc(C(=O)Nc3ccncc3)cc2)c1,-,-,-,-,-,-
Cc1ccccc1NC(=O)CC(=O)Nc1ccccc1C,-,-,-,-,-,-
Cc1cccnc1C(NC(=O)C1CCN(Cc2ccc3ccccc3n2)CC1)c1ccc(Cl)cc1 (stereo not given),31,-,-,-,-,-
COCC(C)NC(=O)c1ccc(CN2CCc3ccccc3C2)cc1 (stereo not given),65,-,-,-,-,-
C[C@@H]1CNC(=O)c2c(C(=O)N[C@@H](Cc3c[nH]c4ccccc34)C(=O)OC(C)(C)C)ncn21,-,-,-,-,-,-
O=C(Nc1ccccc1)Nc1ccc(F)c([N+](=O)[O-])c1,-,-,-,-,-,15
CCN1CCN(c2ccc(N3CCN(S(=O)(=O)c4ccc(C)c([N+](=O)[O-])c4)CC3)nn2)CC1,28.6,-,-,-,-,-
O=C(CN1CCCCC1)N1c2ccccc2Oc2ccccc21,74.7,-,-,-,-,-
O=C(NNC(=O)c1cnccc1C(F)(F)F)c1ccccc1,-,-,-,-,-,16
C=CCOn1c(=O)c(-c2ccc(Cl)cc2)[n+]([O-])c2ccccc21,-,-,-,-,-,-
CCOC(=O)N1CCN(C(=O)c2cc(COc3ccc4ncccc4c3)on2)CC1,-,-,25,-,-,-
O=C(NC1CC1)c1cc2cc3ccccc3nc2s1,-,-,-,-,-,-
CN(C)/C=C1\C=C2C(=O)c3ccccc3N2C1=O,-,-,41,-,141,165
Cc1cccc(C(=O)NNC(=S)NC(=O)c2cccs2)c1,-,-,-,-,84,85
COc1ccc(NC(=O)COc2cccc3c2OC(C)(C)C3)cc1OC,31.5,-,-,-,-,-
